Measured values: PubChem BioAssay (NCATS)
Results filed as inconclusive are left out. Unmarked numbers belong to inactive results. The source made the active and inactive calls. The call rests on the fitted dose curve; in most records, active means well fitted inhibition curve with a large enough effect; inconclusive means small, poorly fitted or top-dose-only effect; inactive means flat fitted curve, though single readings scatter.

system: PC26; test: qHTS profiling for inhibitors of Plasmodium falciparum proliferation (AID 504749); further: nearly all actives have a fitted effect of over 60% in size;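 on activity, negative = inhibition: 0% = DMSO vehicle and full inhibition = artemisinin control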; conditions: P. falciparum in erythrocytes, SYBR Green DNA, 72 h; series mostly up to 28.7 µM; activity, negative = inhibition: at the top concentration
How it was run: (§1)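 Readout was DNA-dye fluorescence from lysed cultures, ex 485/em 535 nm. Parasitized red cells had grown 72 h with compound; data scaled between 0.29 uM artemisinin and DMSO wells and corrected using vehicle-only plates.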
Potency means the concentration at half of the fitted maximal effect.

Row | SMILES | Potency | activity, negative = inhibition
1 | CN(C)CCCN1c2ccccc2Sc2ccc(Cl)cc21 | 6.75 µM (active) | 
2 | CC(=O)c1ccc2c(c1)N(CCCN(C)C)c1ccccc1S2 |  | -18.2% [at 12.8 µM]
3 | O=C(O)CN1C(=O)c2cccc3cccc(c23)C1=O |  | 0.838%
4 | Nc1ccc(S(=O)(=O)Nc2ccc(Cl)nn2)cc1 |  | 0.602% [at 12.8 µM]
5 | CC(C)(C)C(=O)C(Oc1ccc(Cl)cc1)n1ccnc1 (stereo unspecified) | 16.9 µM (active) | 
6 | C[C@]12C[C@H](O)[C@H]3[C@@H](CCC4=CC(=O)CC[C@@]43C)[C@@H]1CC[C@@H]2C(=O)CO |  | -9.1%
7 | NC1CCN(c2cccc(Cl)n2)CC1 |  | -11.9%
8 | Cc1ccc2nc(N)[nH]c(=O)c2c1Sc1ccncc1 |  | -1.96%
9 | CC(CN1c2ccccc2Sc2ccccc21)N(C)C (stereo unspecified) |  | -4.57%
10 | CCCn1cnc2c1c(=O)n(CCCCC(C)=O)c(=O)n2C |  | -8.78%
11 | NCCNCCNCCN |  | 0.352%
12 | Nc1ncnc2c1ncn2[C@@H]1O[C@H](CO)[C@@H](O)[C@H]1O |  | 15.8%

system: PC49; test: as above; conditions: P. falciparum in erythrocytes, SYBR Green DNA, 72 h; series mostly up to 28.7 µM; activity, negative = inhibition: at the top concentration
How it was run: as §1

Row | SMILES | Potency | activity, negative = inhibition
13 | CN(C)CCCN1c2ccccc2Sc2ccc(Cl)cc21 | 7.08 µM (active) | 
14 | CN(C)CCN(Cc1ccccc1)c1ccccn1 |  | -28.8%
15 | CC(=O)c1ccc2c(c1)N(CCCN(C)C)c1ccccc1S2 |  | -10.4% [at 12.8 µM]
16 | O=C(O)CN1C(=O)c2cccc3cccc(c23)C1=O |  | 9.11%
17 | CN1CCCCC1CCN1c2ccccc2Sc2ccc(S(C)=O)cc21 (stereo unspecified) |  | -23.6%
18 | NC1CCN(c2cccc(Cl)n2)CC1 |  | -19.3%
19 | CNCCCC1c2ccccc2C=Cc2ccccc21 |  | -22.2% [at 12.8 µM]
20 | Oc1ccc(C(O)CNCCCCCCNCC(O)c2ccc(O)c(O)c2)cc1O (stereo unspecified) |  | -27.5%
21 | CC(CN1c2ccccc2Sc2ccccc21)N(C)C (stereo unspecified) |  | 15.1%
22 | CCCn1cnc2c1c(=O)n(CCCCC(C)=O)c(=O)n2C |  | 13.6%
23 | CC(C(O)c1ccc(O)cc1)N1CCC(Cc2ccccc2)CC1 (stereo unspecified) |  | -10.2%
24 | CCOc1nc2cccc(C(=O)O)c2n1Cc1ccc(-c2ccccc2-c2nn[nH]n2)cc1 |  | -0.0349%
25 | c1ccc(CN(CC2=NCCN2)c2ccccc2)cc1 | 3.16 µM (active) | 
26 | CCOC(CN1CCN(CC(C)C(=O)c2ccccc2)CC1)c1ccccc1 (stereo unspecified) |  | -7.08%
27 | OCc1cc(C(O)CNCCCCCCOCCCCc2ccccc2)ccc1O (stereo unspecified) |  | 7.63%
28 | NCCNCCNCCN |  | 2.06%
29 | Nc1ncnc2c1ncn2[C@@H]1O[C@H](CO)[C@@H](O)[C@H]1O |  | 19%
30 | CSc1ccc2c(c1)C(N1CCN(C)CC1)Cc1ccccc1S2 (stereo unspecified) |  | -12.4%
31 | COCCOC(=O)C1=C(C)NC(C)=C(C(=O)OC/C=C/c2ccccc2)C1c1cccc([N+](=O)[O-])c1 (stereo unspecified) |  | -10.3%
32 | COc1ccc2[nH]c(S(=O)Cc3ncc(C)c(OC)c3C)nc2n1 (stereo unspecified) | 7.94 µM (active) | 

system: SC27B; test: as above; conditions: P. falciparum in erythrocytes, SYBR Green DNA, 72 h; series mostly up to 28.7 µM; activity, negative = inhibition: at the top concentration
How it was run: as §1

Row | SMILES | activity, negative = inhibition | Potency
33 | CN(C)CCN(Cc1ccccc1)c1ccccn1 | -9.83% | 
34 | NC(=O)N/N=C/c1ccc([N+](=O)[O-])o1 |  | 12.6 µM (active)
35 | CCCCN(CCCC)CC(O)c1cc(Cl)cc2c1-c1ccc(Cl)cc1/C2=C/c1ccc(Cl)cc1 (stereo unspecified) |  | 0.0112 µM (active)
36 | CC(=O)c1ccc2c(c1)N(CCCN(C)C)c1ccccc1S2 | -8.89% [at 12.8 µM] | 
37 | CSc1ccc2c(c1)N(CCC1CCCCN1C)c1ccccc1S2 (stereo unspecified) |  | 12.6 µM (active)
38 | O=C(O)CN1C(=O)c2cccc3cccc(c23)C1=O | 3.64% | 
39 | NC1CCN(c2cccc(Cl)n2)CC1 | -7.59% | 
40 | Cc1c(O)cccc1C(=O)N[C@@H](CSc1ccccc1)[C@H](O)CN1C[C@H]2CCCC[C@H]2C[C@H]1C(=O)NC(C)(C)C |  | 7.94 µM (active)
41 | CNCCCC1c2ccccc2C=Cc2ccccc21 | -25.5% [at 12.8 µM] | 
42 | CCCn1cnc2c1c(=O)n(CCCCC(C)=O)c(=O)n2C | 15.3% | 
43 | CCOc1nc2cccc(C(=O)O)c2n1Cc1ccc(-c2ccccc2-c2nn[nH]n2)cc1 |  | 11.2 µM (active)
44 | CCOC(CN1CCN(CC(C)C(=O)c2ccccc2)CC1)c1ccccc1 (stereo unspecified) | -22.5% | 
45 | OCc1cc(C(O)CNCCCCCCOCCCCc2ccccc2)ccc1O (stereo unspecified) | -15.1% | 
46 | CN1CCC[C@@H]1Cc1c[nH]c2ccc(CCS(=O)(=O)c3ccccc3)cc12 | -24.9% | 
47 | NCCNCCNCCN | 4.18% | 
48 | Nc1ncnc2c1ncn2[C@@H]1O[C@H](CO)[C@@H](O)[C@H]1O | 4.06% | 
49 | COCCOC(=O)C1=C(C)NC(C)=C(C(=O)OC/C=C/c2ccccc2)C1c1cccc([N+](=O)[O-])c1 (stereo unspecified) |  | 10 µM (active)
50 | COc1ccc2[nH]c(S(=O)Cc3ncc(C)c(OC)c3C)nc2n1 (stereo unspecified) |  | 8.91 µM (active)
51 | CCN(CC)CCNC(C(=O)OCCC(C)C)c1ccccc1 (stereo unspecified) | -26.7% | 

system: TAB109; test: as above; conditions: P. falciparum in erythrocytes, SYBR Green DNA, 72 h; series mostly up to 28.7 µM; activity, negative = inhibition: at the top concentration
How it was run: as §1

Row | SMILES | Potency | activity, negative = inhibition
52 | NC(=O)N/N=C/c1ccc([N+](=O)[O-])o1 | 12.6 µM (active) | 
53 | CCCCN(CCCC)CC(O)c1cc(Cl)cc2c1-c1ccc(Cl)cc1/C2=C/c1ccc(Cl)cc1 (stereo unspecified) | 0.0126 µM (active) | 
54 | CC(=O)c1ccc2c(c1)N(CCCN(C)C)c1ccccc1S2 |  | -26.2% [at 12.8 µM]
55 | CSc1ccc2c(c1)N(CCC1CCCCN1C)c1ccccc1S2 (stereo unspecified) | 8.91 µM (active) | 
56 | O=C(O)CN1C(=O)c2cccc3cccc(c23)C1=O |  | 1.07%
57 | CC(C)(C)C(=O)C(Oc1ccc(Cl)cc1)n1ccnc1 (stereo unspecified) | 10 µM (active) | 
58 | NC1CCN(c2cccc(Cl)n2)CC1 |  | -23.4%
59 | Cc1ccc2nc(N)[nH]c(=O)c2c1Sc1ccncc1 | 7.08 µM (active) | 
60 | CNCCCC1c2ccccc2C=Cc2ccccc21 |  | -28.1% [at 12.8 µM]
61 | CC(CN1c2ccccc2Sc2ccccc21)N(C)C (stereo unspecified) |  | 7.93%
62 | CCCn1cnc2c1c(=O)n(CCCCC(C)=O)c(=O)n2C |  | 4.94%
63 | CCOc1nc2cccc(C(=O)O)c2n1Cc1ccc(-c2ccccc2-c2nn[nH]n2)cc1 |  | -21.3%
64 | NCCNCCNCCN |  | 9.56%
65 | Nc1ncnc2c1ncn2[C@@H]1O[C@H](CO)[C@@H](O)[C@H]1O |  | 2.79%
66 | COc1ccc2[nH]c(S(=O)Cc3ncc(C)c(OC)c3C)nc2n1 (stereo unspecified) | 8.91 µM (active) | 
